G9a inh – qHTS Assay for Inhibitors of Histone Lysine Methyltransferase G9a. Histone-lysine N-methyltransferase EHMT2 (Homo sapiens), Q96KQ7. G9a H3K9 monomethylation, AlphaScreen, 2 h. Potency, µM (highest dose often 102 µM), without a hit: at the highest dose activity, negative = inhibition, usual class: inhibitors. actives 8.8% (n = 350,000). AID 504332, 2011; note: potency is the fitted concentration of half-maximal effect; % is set by controls: 0 for no effect and ±100 for the full control effect; nearly all actives have a fitted effect of over 75% in size
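G9a (20 nM) preincubated 15 min RT with compounds, then 500 nM biotinylated H3K9 peptide and 20 uM SAM added; 2 h RT reaction. Monomethyl-H3K9 product detected by AlphaScreen with anti-H3K9me1 antibody, streptavidin donor and anti-rabbit IgG acceptor beads.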
HP1b chromo inh – HTS for Inhibitors of HP1-beta Chromodomain Interactions with Methylated Histone Tails; Chromobox protein homolog 1 (Homo sapiens), P83916; AlphaScreen HP1-beta / biotin-H3K9me3 peptide binding; Potency, µM (highest dose often 114 µM), for inactives: at the highest dose activity change, negative = inhibition, most hits filed as inhibitors; actives 0.56% (n = 390,000); note: potency is the fitted concentration of half-maximal effect; nearly all actives have a fitted effect of over 70% in size
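AlphaScreen: HP1-beta (50 nM) preformed 30 min with biotin-H3(1-18)K9me3 peptide (50 nM) in PBS pH 7.4, 0.01% Tween-20. Compound added for 30 min at RT, then streptavidin donor/nickel chelate acceptor beads (10 ug/mL) for 30 min.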
PLK1 PBD inh – qHTS for Inhibitors of PLK1-PDB (polo-like kinase 1 - polo-box domain): Primary Screen. Plk1 PBD binding of FITC phosphopeptide, fluorescence polarization. actives 2.8% (n = 360,000). Potency, µM, inactives show max response, negative = inhibition, actives largely listed as inhibitors. Serine/threonine-protein kinase PLK1 (Homo sapiens), P53350; note: potency is the fitted concentration of half-maximal effect; series mostly up to about 57 µM; % is set by controls: 0 for no effect and ±100 for the full control effect; nearly all actives have a fitted effect of over 65% in size
BAZ2B inh – qHTS Assay for Inhibitors of BAZ2B. Potency, µM (top dose mostly 114 µM), without a hit: at the highest dose activity change, negative = inhibition, usual class: inhibitors. actives 4.4% (n = 360,000). AlphaScreen BAZ2B-H3K14Ac peptide displacement. AID 504333, 2011; note: potency is the fitted concentration of half-maximal effect; % is set by controls: 0 for no effect and ±100 for the full control effect; nearly all actives have a fitted effect of over 60% in size
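Multi-concentration screen (max 110 uM) measuring displacement of acetylated histone H3 peptide from BAZ2B by AlphaScreen, using 50 nM protein, 50 nM peptide and 10 ug/mL streptavidin donor plus Ni-chelate acceptor beads.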
PI5P4Ka inh – qHTS for Inhibitors of phosphatidylinositol 5-phosphate 4-kinase (PI5P4K); actives 1.2% (n = 330,000); Phosphatidylinositol 5-phosphate 4-kinase type-2 alpha (Homo sapiens), P48426; PI5P4Kalpha enzyme, ADP-Glo luminescence, 60 min; stronger effect = lower value; max response, %; active = max response of -50% or lower; inconclusive = between -30% and -50%; inactive = -30% or higher; note: value at the top dose of about 77 µM; % is set by controls: 0 for no effect and ±100 for the full control effect
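ADP-Glo luminescence end-point after a 60 min room-temperature kinase reaction. PI5P4Kalpha and substrate in HEPES pH 7.4 buffer with EGTA, 0.1% CHAPS and 5% DMSO; ATP at 5 microM final.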
JMJD2A Tudor inh – qHTS Assay for Inhibitors of JMJD2A-Tudor Domain. Lysine-specific demethylase 4A (Homo sapiens), O75164. AlphaScreen JMJD2A-Tudor / H3K4me3 peptide binding. Potency, µM (top dose mostly 114 µM), for the others: top-dose activity change, negative = inhibition, usual class: inhibitors. actives 4.4% (n = 390,000). AID 504339, 2011; note: potency is the fitted concentration of half-maximal effect; % is set by controls: 0 for no effect and ±100 for the full control effect; nearly all actives have a fitted effect of over 50% in size
Target sequence (O75164 whole entry, looked up, the tested form may be a part): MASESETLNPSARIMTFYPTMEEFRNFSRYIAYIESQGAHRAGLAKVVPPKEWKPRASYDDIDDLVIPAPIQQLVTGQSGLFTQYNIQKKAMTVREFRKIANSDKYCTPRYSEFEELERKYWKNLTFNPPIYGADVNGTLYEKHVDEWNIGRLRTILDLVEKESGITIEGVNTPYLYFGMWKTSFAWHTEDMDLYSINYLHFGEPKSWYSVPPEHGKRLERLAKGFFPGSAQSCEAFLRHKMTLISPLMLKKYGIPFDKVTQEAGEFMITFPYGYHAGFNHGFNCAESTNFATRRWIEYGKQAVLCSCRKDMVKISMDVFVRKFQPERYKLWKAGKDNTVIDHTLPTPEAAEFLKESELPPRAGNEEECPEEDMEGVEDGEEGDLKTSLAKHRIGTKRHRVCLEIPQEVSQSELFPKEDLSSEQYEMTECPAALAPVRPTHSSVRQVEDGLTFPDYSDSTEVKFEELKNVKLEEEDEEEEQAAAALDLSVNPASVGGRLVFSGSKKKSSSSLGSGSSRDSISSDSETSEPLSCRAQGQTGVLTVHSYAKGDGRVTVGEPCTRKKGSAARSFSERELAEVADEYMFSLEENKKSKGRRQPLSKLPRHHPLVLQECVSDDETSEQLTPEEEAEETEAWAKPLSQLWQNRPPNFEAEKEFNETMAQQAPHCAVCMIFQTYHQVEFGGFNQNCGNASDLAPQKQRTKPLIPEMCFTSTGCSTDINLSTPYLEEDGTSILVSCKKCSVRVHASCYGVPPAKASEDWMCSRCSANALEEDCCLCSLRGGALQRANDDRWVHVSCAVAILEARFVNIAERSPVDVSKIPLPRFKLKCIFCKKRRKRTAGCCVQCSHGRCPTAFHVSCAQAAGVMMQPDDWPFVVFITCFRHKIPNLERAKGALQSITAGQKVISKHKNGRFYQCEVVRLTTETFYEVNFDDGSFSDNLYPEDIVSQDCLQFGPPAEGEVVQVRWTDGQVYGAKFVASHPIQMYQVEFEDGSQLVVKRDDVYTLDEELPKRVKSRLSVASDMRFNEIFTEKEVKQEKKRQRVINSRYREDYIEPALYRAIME
The depositor's hits bear a star; ! = repeats disagree; [ ] = another dose, or the depositor's remark. Most compounds without a hit are left out; they make up all but 12% or so of the library. Unless noted, calls come from the whole dose curve; as a rule, active = well fitted curve in the direction sought with a large enough effect; inconclusive = small, poorly fitted or top-dose-only effect, or another doubt; inactive = no such curve, though single readings can be large; an effect the other way counts as inactive or inconclusive.

Results for O=[N+]([O-])c1ccc(N2CCCCCC2)c2ncccc12 ?
G9a inh: 25µM*; HP1b chromo inh: inconclusive; PLK1 PBD inh: inconclusive; BAZ2B inh: 14µM*; PI5P4Ka inh: 5; JMJD2A Tudor inh: 16µM*

Results for CCOC(=O)c1c(C)n(COCCO)c2ccc(O)cc12 ?
G9a inh: -6%; HP1b chromo inh: 13%; PLK1 PBD inh: -5%; BAZ2B inh: 7%; JMJD2A Tudor inh: -13%

What do the screens show for `Nc1c(Br)cc(Br)cc1CNC1CCC(O)CC1` (stereo unspecified)?
G9a inh: 7%[12.7 µM]; HP1b chromo inh: 19%; PLK1 PBD inh: -10%; BAZ2B inh: 4%; PI5P4Ka inh: 8; JMJD2A Tudor inh: -12%

How did CCCCCCN1CCN(c2ccc(Cl)cc2)CC1 do in these assays?
G9a inh: inconclusive; HP1b chromo inh: inconclusive; PLK1 PBD inh: -5%; BAZ2B inh: 45µM*; PI5P4Ka inh: -6; JMJD2A Tudor inh: inconclusive

How did O=C(N/N=C/c1c(O)n(CCc2ccccc2)c(=O)[nH]c1=O)c1ccccc1 do in these assays?
HP1b chromo inh: 39%; PLK1 PBD inh: -4%; BAZ2B inh: 79µM*; PI5P4Ka inh: -77*; JMJD2A Tudor inh: -35%

Results for Cc1ccc2c(c1)C1CN(C)CCC1N2C(=O)c1cccs1 (stereo unspecified) ?
G9a inh: 9%; HP1b chromo inh: 1%; PLK1 PBD inh: -6%; BAZ2B inh: -20%; PI5P4Ka inh: -1; JMJD2A Tudor inh: -14%

How did Cc1ccc(Sc2ccc(C=C3C(=O)N(C)C(=O)N(C)C3=O)o2)cc1 do in these assays?
HP1b chromo inh: inconclusive; PLK1 PBD inh: 0.53µM*; BAZ2B inh: inconclusive; PI5P4Ka inh: -16; JMJD2A Tudor inh: -28%

Results for CCc1ccccc1N1C(=O)NC(=O)/C(=C\c2cc(C)n(C)c2C)C1=O ?
G9a inh: 9%[59 µM]; HP1b chromo inh: inconclusive; PLK1 PBD inh: -15%; BAZ2B inh: -4%; PI5P4Ka inh: -1; JMJD2A Tudor inh: -15%

What do the screens show for `Cc1c(N=Nc2c(O)n(Cc3ccccc3)c(=O)[nH]c2=O)c(=O)n(-c2ccccc2)n1C`?
G9a inh: inconclusive; HP1b chromo inh: 39%; PLK1 PBD inh: -20%; BAZ2B inh: 10µM*; PI5P4Ka inh: 0; JMJD2A Tudor inh: 20µM*

Results for Cc1nn(C)c(C)c1-c1cccc2c1CCC(N(C)C)C2 (stereo unspecified) ?
G9a inh: 9%[59 µM]

What do the screens show for `CC(CN)CC(=O)O` (stereo unspecified)?
G9a inh: 2%[59 µM]

Results for CC[C@@H](CO)NC(=O)[C@H]1C=C2c3cccc4c3c(cn4C)C[C@H]2N(C)C1 ?
G9a inh: 35%[12.7 µM]

How did c1cncc(CNCCN2CCNCC2)c1 do in these assays?
HP1b chromo inh: 25%; PLK1 PBD inh: -4%; PI5P4Ka inh: 7; JMJD2A Tudor inh: -2%

How did C[N+]1([O-])[C@H]2CC[C@H]1CC(OC(=O)[C@@H](CO)c1ccccc1)C2 (stereo partly specified) do in these assays?
G9a inh: 10%[59 µM]

How did O=C(CCN1CCN(c2ccccc2)CC1)c1ccc(Br)cc1 do in these assays?
G9a inh: 20µM*; HP1b chromo inh: 21%; PLK1 PBD inh: 8.4µM*; BAZ2B inh: inconclusive; PI5P4Ka inh: 1; JMJD2A Tudor inh: -32%

How did C[C@H](NC(=O)[C@@H](N)Cc1ccc(O)cc1)C(=O)N[C@@H](Cc1ccccc1)C(=O)N[C@@H](Cc1ccccc1)C(N)=O do in these assays?
G9a inh: 19%[59 µM]

How did CCOc1cc(CN2CCN(C(=O)Cc3ccccc3)CC2)ccc1OC do in these assays?
HP1b chromo inh: inconclusive; PLK1 PBD inh: 5%; BAZ2B inh: 56µM*; PI5P4Ka inh: 1; JMJD2A Tudor inh: 28µM*

What do the screens show for `CCN(CC)/[N+]([O-])=N/O`?
G9a inh: -37%[2.33 µM]

Results for OCC(CBr)(CBr)CBr ?
G9a inh: 2%[0.501 µM]; HP1b chromo inh: 27%; PLK1 PBD inh: -15%; BAZ2B inh: 0%; PI5P4Ka inh: 4; JMJD2A Tudor inh: -17%

Results for CCCCn1c(O)c(C=NCCCn2ccnc2)c(=O)[nH]c1=O ?
G9a inh: 1%[59 µM]; HP1b chromo inh: 13%; PLK1 PBD inh: -7%; BAZ2B inh: 13%; PI5P4Ka inh: -7; JMJD2A Tudor inh: 1%

What do the screens show for `CN1CCN(Cc2c(F)cccc2Cl)CC1`?
G9a inh: 22µM*; HP1b chromo inh: inconclusive; PLK1 PBD inh: -1%; BAZ2B inh: 63µM*; PI5P4Ka inh: -2; JMJD2A Tudor inh: 10µM*

What do the screens show for `C=C1CCN([C@@H](Cc2ccccc2)C(=O)Nc2ccc(OC)cc2)S(=O)(=O)c2ccccc21`?
HP1b chromo inh: 16%; PLK1 PBD inh: inconclusive; PI5P4Ka inh: 5; JMJD2A Tudor inh: -35%

What do the screens show for `Cc1ccc(-n2c(/C=C/c3cc(Br)cs3)nc3ccccc3c2=O)cc1`?
G9a inh: -3%[59 µM]; HP1b chromo inh: 36%; BAZ2B inh: 3%; JMJD2A Tudor inh: 2%

What do the screens show for `O=c1c(O)c(-c2ccc(O)c(O)c2)oc2cc(O)cc(O)c12`?
G9a inh: 13µM*; HP1b chromo inh: -8%; PLK1 PBD inh: -2%; BAZ2B inh: inconclusive; PI5P4Ka inh: -84*; JMJD2A Tudor inh: inconclusive

Results for O=C1NC(=O)N(CCC2=CCCCC2)C(=O)/C1=C/c1ccc(O)cc1 ?
G9a inh: inconclusive; HP1b chromo inh: 35%; PLK1 PBD inh: 2.7µM*; BAZ2B inh: 3%; PI5P4Ka inh: inconclusive; JMJD2A Tudor inh: -8%

Results for CCOP(=O)(OCC)c1cccc(O)c1 ?
G9a inh: 8%; HP1b chromo inh: 18%; PLK1 PBD inh: -6%; BAZ2B inh: 13%; PI5P4Ka inh: 0; JMJD2A Tudor inh: -14%

Results for C[C@@]12CC[C@H](O)C[C@@H]1CC[C@H]1[C@@H]2C[C@@H](O)[C@]2(C)[C@@H](C3=CC(=O)OC3)CC[C@]12O ?
G9a inh: 10%[21.5 µM]

What do the screens show for `O=C(CN1C(=O)S/C(=C\C=C\c2ccccc2)C1=O)Nc1ccccc1C(=O)O`?
G9a inh: inconclusive; HP1b chromo inh: -3%[57 µM]; PLK1 PBD inh: 19µM*; BAZ2B inh: -33%; PI5P4Ka inh: -67*; JMJD2A Tudor inh: -18%
